Measured values published in PubChem BioAssay.
Values joined by “and” are separate entries in the source; they are usually repeats but may differ in a detail not shown here. Equal values may be shown once. Results filed as inconclusive are left out. Active and inactive are the calls of the source. The rule behind the calls is not given here.

Key:
[1] = protection against mutant huntingtin cytotoxicity, PC12 cells, LDH release (AID 1610); conditions: PC12 mutant huntingtin toxicity, final LDH at 4 uM, stronger effect = lower value
[2] = enhancers of glutamate uptake in motor neurons, MN-1 cell line (AID 1612); conditions: MN-1 motor neuron cells, stronger effect = higher value;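 note: tested at 1 µM final; 0% = mean of DMSO vehicle wells on each plate; positive means more glutamate uptake than control and negative means less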
[3] = reducers of polyQ inclusions in PC12 cells, cell-based, NGF-treated PC12, GFPQ80 (AID 1614); conditions: PC12 NGF-treated GFP-polyQ80 inclusion reduction;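 note: lower means fewer inclusions and 0 means no inclusions at all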
[4] = suppressors of polyglutamine aggregation in yeast, 75Q-TubH (AID 1616); conditions: S. cerevisiae 75Q-TubH polyglutamine aggregation suppression; stronger effect = higher value
[5] = circadian clock period modulators, cell-based, LOPAC library, luminescence reporter (AID 2774); conditions: circadian reporter cells, at 7 µM, actives lie on both sides;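 note: values are relative to mean of DMSO wells on each plate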
[6] = hESC survival regulators, cell-based (AID 493140); conditions: human embryonic stem cell survival screen; stronger effect = higher value;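 note: cells exposed to compounds for four days before counting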

Compound	normalised LDH release [1]	glutamate uptake change [2]	inclusion score [3]	aggregation suppression score [4]	period change [5]	survival [6]
Cc1ccc(C(=O)C(C)CN2CCCCC2)cc1 (configuration not stated)	0.861	-0.03%	1.5	0.367	–	–
O=C1c2cccc(O)c2C(=O)c2c(O)cccc21	–	-10.8%	2	0.219	–	–
Cc1c(C(N)=O)cc([N+](=O)[O-])cc1[N+](=O)[O-]	–	-10.4%	2	0.968	–	–
CN1CCCN=C1COC(=O)C(O)(c1ccccc1)C1CCCCC1 (configuration not stated)	–	10.4%	2	1.26	–	–
C[C@H]1c2cccc(O)c2C(O)=C2C(=O)[C@]3(O)C(O)=C(C(N)=O)C(=O)[C@@H](N(C)C)[C@@H]3[C@@H](O)[C@@H]21	0.903	-7.42%	0.5	0.446	-0.14 h (inactive)	–
CC(=O)NCCCCCC(=O)O	–	-9.11%	2	1.24	–	–
NC(=O)N/N=C/c1ccc([N+](=O)[O-])o1	0.973	16.7%	2	0.831	–	16.2 (inactive)
O=C1OCCN1/N=C/c1ccc([N+](=O)[O-])o1	–	4.62%	2	0.223	–	–
CCN(CC)CCNc1ccc(CO)c2sc3ccccc3c(=O)c12	0.8	14.7%	–	0.977	–	1.33 (inactive)
C[N+](C)(C)CCOC(N)=O	0.399	-6.66%	2	1.67	0.05 h (inactive)	4.67 (inactive)
COc1cccc(OC)c1C(=O)N[C@@H]1C(=O)N2[C@@H]1SC(C)(C)[C@@H]2C(=O)O	–	17.4%	2	1.05	–	–
O=C1c2c(O)cccc2Cc2cccc(O)c21	–	5.46%	2	1.2	–	–
O=C(Nc1ccc([N+](=O)[O-])cc1Cl)c1cc(Cl)ccc1O	-0.146	-52.2%	–	0.882	0.06 h (inactive)	1.67 (inactive)
Oc1c(Cl)cc(Cl)c(Cl)c1Cc1c(O)c(Cl)cc(Cl)c1Cl	0.936	-31.4%	–	-0.244	–	–
Nc1c(Br)cc(Br)cc1CNC1CCC(O)CC1 (configuration not stated)	0.856	5.04%	2	1.15	–	4.58 (inactive)
Cc1cc(C2CCCCC2)n(O)c(=O)c1	0.668	-12%	–	0.0349	–	0.667 (inactive)
C=CCc1ccc(O)c(OC)c1	–	-8.45%	2	1.76	–	–
OC[C@H]1O[C@@H](O[C@@H]2[C@@H](CO)O[C@](O)(CO)[C@H]2O)[C@H](O)[C@@H](O)[C@H]1O	–	8.9%	2	0.924	–	–
O=C(O)c1ccc(S(=O)(=O)N(Cl)Cl)cc1	–	-1.46%	2	1.13	–	–
O=C(O)CCCCC1CCSS1 (configuration not stated)	–	-7.39%	2	0.186	–	–
CC1=NN(c2ccccc2)C(=O)C1	–	-0.14%	2	0.985	–	–
Oc1c(Cl)cc(Cl)cc1Sc1cc(Cl)cc(Cl)c1O	1.06	-39%	–	0.0465	–	–

Compound	normalised LDH release [1]	glutamate uptake change [2]	inclusion score [3]	aggregation suppression score [4]	period change [5]	survival [6]
CC(=O)OCC(COC(C)=O)OC(C)=O	–	-13.9%	2	1.25	–	–
S=P(N1CC1)(N1CC1)N1CC1	–	2.63%	1.5	0.449	–	–
O=NN(CCCl)C(=O)NCCCl	0.621	5.94%	–	0.185	0.115 h (inactive)	–
N[C@@H](CCC(=O)N[C@@H](CS)C(=O)NCC(=O)O)C(=O)O	–	13.8%	2	1.61	–	–
CC(NCCC(c1ccccc1)c1ccccc1)c1ccccc1 (configuration not stated)	1.14	-8.71%	–	1.16	–	3.08 (inactive)
CC(=O)Nc1ccc(S(=O)(=O)Nc2ccc([N+](=O)[O-])cc2)cc1	0.673	20.4%	2	1.23	–	–
CCOC(N)=O	–	-13.5%	2	1.21	–	–
Oc1cccc(O)c1	–	8.45%	2	1.13	–	–
CN(C)c1ccc(C(=C2C=CC(=[N+](C)C)C=C2)c2ccc(N(C)C)cc2)cc1	0.824	-15.7%	–	-1.97	–	–
COc1ccc(C2C(=O)c3ccccc3C2=O)cc1	–	-8.78%	2	0.401	–	–
NC(=O)NC(=O)Cc1ccccc1	–	-11.7%	2	1.17	–	–
N=C(N)N	–	5.8%	2	0.901	–	–
CCOC(=O)[C@H](CCc1ccccc1)N[C@@H](C)C(=O)N1CCC[C@H]1C(=O)O	–	-6.34%	2	1.1	–	–
CCCCCC(C)N (configuration not stated)	–	3.71%	2	0.962	–	–
CC(=O)Nc1ccccc1	–	3.38% and -12.1%	2	1.6 and 1.51	–	–
Nc1ccc(C(=O)O)c(O)c1	–	2.47%	2	1.24	–	–
Nc1ccc(C(=O)O)cc1	–	15.6%	2	1.25	–	–
Nc1c2c(nc3ccccc13)CCCC2O (configuration not stated)	–	6.03%	2	0.587	0.15 h (inactive)	–
NC(=O)c1ccccc1O	–	8.07%	2	1.02	–	–
NC(Cc1ccc(Cl)cc1)C(=O)O (configuration not stated)	–	-15.1%	2	1.23	-0.015 h (inactive)	–
O=C(CCBr)N1CCN(C(=O)CCBr)CC1	–	17.8%	2	0.931	–	–
NC(=O)NO	–	1.4%	2	1.3	-0.055 h (inactive)	–

Compound	normalised LDH release [1]	glutamate uptake change [2]	inclusion score [3]	aggregation suppression score [4]	period change [5]	survival [6]
CCCOc1ccc2nc(NC(=O)OC)[nH]c2c1	–	-36.6%	2	0.918	–	–
NC(=O)c1ncn([C@@H]2O[C@H](CO)[C@@H](O)[C@H]2O)n1	–	14.1%	1.5	1.25	0.065 h (inactive)	–
CNC[C@H](O)c1cccc(O)c1	–	3.44%	2	1.2	-0.48 h (inactive)	–
CC(=O)N[C@@H](CS)C(=O)O	–	-3.8%	2	1.2	0.1 h (inactive)	–
O=c1cc[nH]c(=S)[nH]1	–	7.71%	2	1.48	–	–
NC(=O)c1ncn([C@@H]2O[C@H](CO)[C@@H](O)[C@H]2O)c1O	–	20.3%	2	0.757	-0.05 h (inactive)	–
CN(C)/N=N/c1nc[nH]c1C(N)=O	–	-11.4%	2	1.16	–	–
CCCCCCCCCCCCCCCCCCOCC(O)CO (configuration not stated)	–	11.1%	2	0.825	–	–
O=C(O)CCCCCCCC(=O)O	–	4.35%	2	0.919	0.115 h (inactive)	–
Nc1nccs1	–	28.6%	2	1.04	–	–
CC(=O)NO	–	11.3%	2	1.09	–	–
CO[C@@H]1[C@@H](OC(N)=O)[C@@H](O)[C@H](Oc2ccc3c(O)c(NC(=O)c4ccc(O)c(CC=C(C)C)c4)c(=O)oc3c2C)OC1(C)C	–	-19%	2	0.623	–	–
Cc1cc(=O)[nH]c(=S)[nH]1	–	14.6%	2	1.02	–	–
OCc1ccccc1O	–	16.3%	2	1.11	–	–
O=C(O)c1ccccc1O	–	15.9%	2	0.863	–	–
COc1ccc(NS(=O)(=O)c2ccc(N)cc2)nn1	–	8.78%	2	1.18	–	–
COc1ccc(CN(CCN(C)C)c2ncccn2)cc1	–	-15.6%	2	1.43	–	–
O=C(O)P(=O)(O)O	–	-1.79%	2	1.5	–	–
O=c1cc(CO)occ1O	–	5.22%	2	1.36	–	–
CCC(=O)c1c(O)cc(O)cc1O	–	-10.7%	2	1.29	–	–
NC[C@H](O)c1ccc(O)c(O)c1	–	21.3%	2	1.39	0.04 h (inactive)	–
CCCCC1C(=O)N(c2ccccc2)N(c2ccccc2)C1=O	–	-15.3%	2	0.296	0.01 h (inactive)	–

Compound	normalised LDH release [1]	glutamate uptake change [2]	inclusion score [3]	aggregation suppression score [4]	period change [5]	survival [6]
O=C(O)c1cc(=O)c2ccccc2o1	–	2.44%	2	1.45	–	–
NC(=O)c1ccc([N+](=O)[O-])cc1Cl	–	19.4%	2	1.31	–	–
CCN(CC)C(=O)c1cccc(C)c1	–	1.78%	2	1.01	–	–
CC1=C(C(=O)O)N2C(=O)[C@@H](NC(=O)[C@H](N)C3=CCC=CC3)[C@H]2SC1	–	-0.28%	2	1.56	–	–
O=C(N[C@H](CO)[C@H](O)c1ccc([N+](=O)[O-])cc1)C(Cl)Cl	–	7.27%	2	1.2	–	–
CC(=O)Oc1cccc(O)c1	–	-3.14%	2	0.901	–	–
CC1(C)S[C@@H]2[C@H](NC(=O)C(C(=O)O)c3ccccc3)C(=O)N2[C@H]1C(=O)O (some centres not stated)	–	7.16%	2	1.65	–	–
NCCCC(=O)O	–	-3.42%	2	0.665	0.105 h (inactive)	–
NS(=O)(=O)c1cc2c(cc1Cl)NC(C1CC3C=CC1C3)NS2(=O)=O (configuration not stated)	–	1.35%	2	0.424	0.225 h (inactive)	–
CC(=O)Oc1ccccc1C(=O)O	–	9.8%	2	1.28	-0.135 h (inactive)	–
Cn1c(=O)c2c(ncn2C)n(C)c1=O	–	-3.95%	2	1.18	0.03 h (inactive)	–
Cc1cc(C(C)(C)C)c(O)c(C)c1CC1=NCCN1	–	-22.6%	2	1.13	-0.09 h (inactive)	18.8 (inactive)
CCCOc1ccccc1-c1nc2n[nH]nc2c(=O)[nH]1	–	-4.8%	2	1.1	-0.2 h (inactive)	9.92 (inactive)
CN(C)[C@@H]1C(=O)C(C(N)=O)=C(O)[C@@]2(O)C(=O)C3=C(O)c4c(O)ccc(Cl)c4[C@@H](O)[C@H]3C[C@@H]12	–	0.55%	0	0.533	0.065 h (inactive)	2.92 (inactive)
CCN(CC)CCNC(=O)c1cc(Cl)c(N)cc1OC	–	-0.01%	2	1.2	-0.015 h (inactive)	14.7 (inactive)
Cn1cnc2c1c(=O)[nH]c(=O)n2C	–	-19.3%	1.5	1.09	-0.055 h (inactive)	3.33 (inactive)
O=C1NCC2(CCN(CCc3ccccc3)CC2)O1	–	-8.17%	2	1.64	0 h (inactive)	18.8 (inactive)
CCCCNc1ccc(C(=O)OCCN(C)C)cc1	–	5.32%	2	1.05	0.035 h (inactive)	12.4 (inactive)
CN(C)C(=O)Oc1cccc([N+](C)(C)C)c1	–	-18.8% and 13.6%	2	0.695 and 1.29	0.06 h (inactive)	12.1 (inactive)
